From PubChem BioAssay (NCI) come the findings set out here.

A short description of experiment [1]: NCI Yeast Anticancer Drug Screen. Data for the rad50 strain (AID 155).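 Note: 0% = growth of vehicle-only cultures of the same strain.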 As to conditions: S. cerevisiae rad50 strain growth inhibition, hits give high values. In a few lines: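 Inhibition values express reduced yeast growth in compound-treated cultures relative to vehicle-treated controls.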
A short description of experiment [2]: NCI Yeast Anticancer Drug Screen. Data for the mec2-1 strain (AID 157). As to conditions: S. cerevisiae mec2-1 strain, hits give high values. The procedure, abridged: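 Each compound was tested on mec2-1 yeast, a strain altered in DNA damage repair or cell cycle control. Growth inhibition is reported relative to vehicle.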
The nature of experiment [3]: NCI Yeast Anticancer Drug Screen. Data for the sgs1 mgt1 strain (AID 161).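 Note: 0% = growth of cultures given vehicle only.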 As to conditions: S. cerevisiae sgs1 mgt1 strain, hits give high values. The procedure, abridged:
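Inhibition of yeast growth, normalised to vehicle-treated controls, is reported for a strain bearing genetic alterations in DNA damage repair.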

Experiment [4] in a line: NCI Yeast Anticancer Drug Screen. Data for the cln2 rad14 strain (AID 165).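 Note: 0% = growth equal to vehicle treated cultures.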 The following applies: S. cerevisiae cln2 rad14 strain, hits give high values. In a few lines: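 Test compounds were added to cln2 rad14 yeast cultures; inhibition of growth was then determined by comparison with vehicle treatment.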
The nature of experiment [5]: NCI Yeast Anticancer Drug Screen. Data for the bub3 strain (AID 167). As to conditions: S. cerevisiae bub3 mutant strain, hits give high values. The procedure, abridged: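 Steps: expose the mutant yeast strain to compound; grow alongside vehicle-treated cultures; measure growth; express inhibition against the vehicle cultures.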
The nature of experiment [6]: NCI Yeast Anticancer Drug Screen. Data for the mlh1 rad18 strain (AID 175). As to conditions: S. cerevisiae mlh1 rad18 strain growth inhibition, hits give high values. In a few lines: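 Inhibition values reflect reduced growth of mutant yeast versus vehicle-treated controls following compound exposure; the mutations affect DNA damage repair.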
Where [7] appears, read: at 5.0 µM (retest, dose inferred, filed as 0.5).
Setting [8] is: at 50.0 µM (retest, dose inferred, filed as 5.0).

Each structure is given as a SMILES string. About 79,000 compounds went through this panel and 15% of them were active in at least one assay; those are over-represented in the sample as a whole. A number with no mark means an inactive call. The source made the active and inactive calls. Cut-off read from the data, not from the text of the source: active = growth inhibition above about 70%; inactive = the rest.

For `CS(=O)c1cc(=O)c2ccccc2s1` (configuration not stated), the growth inhibition in experiment [1] (setting [7]) is 6%; in experiment [1] (setting [8]) it was 85% (active); in experiment [1] (at 50.0 µM) it was 98.2% (active); in experiment [2] (setting [7]) it was -4%; in experiment [2] (setting [8]), 73% (active); in experiment [2] (at 50.0 µM), 98.9% (active). Also, the growth inhibition in experiment [3] (setting [7]) was 19%; in experiment [3] (setting [8]), 67%; in experiment [3] (at 50.0 µM) it was 99.3% (active); in experiment [4] (setting [7]) it was 10%; in experiment [4] (setting [8]) it was 60%; in experiment [4] (at 50.0 µM), 84.4% (active). In addition, the growth inhibition is 0% in experiment [5] (setting [7]); 95% (active) in experiment [5] (setting [8]); 96.2% (active) in experiment [5] (at 50.0 µM); 14% in experiment [6] (setting [7]); 88% (active) in experiment [6] (setting [8]); 99% (active) in experiment [6] (at 50.0 µM).

Consider `FC(F)(F)c1nc(Cl)nc2nc[nH]c12`, for which the growth inhibition in experiment [1] (setting [7]) was 3%; in experiment [1] (setting [8]) it was -9%; in experiment [1] (at 50.0 µM), 26.4%; in experiment [2] (setting [7]), -7%; in experiment [2] (setting [8]), -2%; in experiment [2] (at 50.0 µM), 6.1%. In addition, the growth inhibition in experiment [3] (setting [7]) is -3%; in experiment [3] (setting [8]), -10%; in experiment [3] (at 50.0 µM) it was -31.4%; in experiment [4] (setting [7]), -3%; in experiment [4] (setting [8]) it was 0%; in experiment [4] (at 50.0 µM), 17.4%. In addition, the growth inhibition in experiment [5] (setting [7]) was -1%; in experiment [5] (setting [8]) it was 4%; in experiment [5] (at 50.0 µM), -21.7%; in experiment [6] (setting [7]) it was 0%; in experiment [6] (setting [8]) it was -8%; in experiment [6] (at 50.0 µM), -4.75%.

For the molecule `Clc1cc2n[nH]nc2c(Cl)c1Cl`, the growth inhibition in experiment [1] (setting [7]) was -6%; in experiment [1] (setting [8]), 63%; in experiment [1] (at 50.0 µM), 74.8% (active); in experiment [2] (setting [7]) it was 6%; in experiment [2] (setting [8]), 84% (active); in experiment [2] (at 50.0 µM), 95.9% (active). Further, the growth inhibition in experiment [3] (setting [7]) is 16%; in experiment [3] (setting [8]) it was 83% (active); in experiment [3] (at 50.0 µM) it was 46.8%; in experiment [4] (setting [7]) it was -17%; in experiment [4] (setting [8]) it was 65%; in experiment [4] (at 50.0 µM) it was 88.7% (active). Besides, the growth inhibition in experiment [5] (setting [7]) was -13%; in experiment [5] (setting [8]) it was 48%; in experiment [5] (at 50.0 µM), 85.8% (active); in experiment [6] (setting [7]) it was 6%; in experiment [6] (setting [8]) it was 94% (active); in experiment [6] (at 50.0 µM), 93.3% (active).

On to `O=C(NC(OCc1ccccc1)(C(F)(F)F)C(F)(F)F)OCc1ccccc1`, for which the growth inhibition in experiment [1] (setting [7]) is -14%; in experiment [1] (setting [8]) it was 98% (active); in experiment [1] (at 50.0 µM), 96% (active); in experiment [2] (setting [7]), -5%; in experiment [2] (setting [8]), 92% (active); in experiment [2] (at 50.0 µM), 91% (active). In addition, the growth inhibition in experiment [3] (setting [7]) is -9%; in experiment [3] (setting [8]) it was 98% (active); in experiment [3] (at 50.0 µM), 93.7% (active); in experiment [4] (setting [7]) it was 11%; in experiment [4] (setting [8]), 96% (active); in experiment [4] (at 50.0 µM), 94.8% (active). Also, the growth inhibition is 13% in experiment [5] (setting [7]); 95% (active) in experiment [5] (setting [8]); 94.5% (active) in experiment [5] (at 50.0 µM); 2% in experiment [6] (setting [7]); 98% (active) in experiment [6] (setting [8]); 96.5% (active) in experiment [6] (at 50.0 µM).

With `CN(O)C(=S)c1ccccc1`, the growth inhibition in experiment [1] (setting [7]) is 50%; in experiment [1] (setting [8]), 87% (active); in experiment [1] (at 50.0 µM) it was 91.7% (active); in experiment [2] (setting [7]), 43%; in experiment [2] (setting [8]), 73% (active); in experiment [2] (at 50.0 µM), 93.3% (active). The growth inhibition in experiment [3] (setting [7]) is 55%; in experiment [3] (setting [8]) it was 99% (active); in experiment [3] (at 50.0 µM) it was 92.5% (active); in experiment [4] (setting [7]) it was 41%; in experiment [4] (setting [8]), 99% (active); in experiment [4] (at 50.0 µM), 89.6% (active). Moreover, the growth inhibition in experiment [5] (setting [7]) was 95% (active); in experiment [5] (setting [8]), 99% (active); in experiment [5] (at 50.0 µM), 91.8% (active); in experiment [6] (setting [7]), 36%; in experiment [6] (setting [8]), 67%; in experiment [6] (at 50.0 µM), 86.7% (active).

As for `CC1CN(CCCN2c3ccccc3Sc3ccc(Cl)cc32)C(C)(C)C1` (configuration not stated), the growth inhibition in experiment [1] (setting [7]) is 1%; in experiment [1] (setting [8]) it was 99% (active); in experiment [1] (at 50.0 µM), 99.7% (active); in experiment [2] (setting [7]), 5%; in experiment [2] (setting [8]), 100% (active); in experiment [2] (at 50.0 µM) it was 99.8% (active). Further, the growth inhibition in experiment [3] (setting [7]) is 17%; in experiment [3] (setting [8]), 100% (active); in experiment [3] (at 50.0 µM), 99.8% (active); in experiment [4] (setting [7]), 10%; in experiment [4] (setting [8]), 99% (active); in experiment [4] (at 50.0 µM), 99.3% (active). Further, the growth inhibition in experiment [5] (setting [7]) is 21%; in experiment [5] (setting [8]), 100% (active); in experiment [5] (at 50.0 µM), 99.3% (active); in experiment [6] (setting [7]), 9%; in experiment [6] (setting [8]), 99% (active); in experiment [6] (at 50.0 µM) it was 99.8% (active).

As for `O=C(O)C1(Cc2ccc3c(c2)CCC3)Cc2cc3c(cc2C1)CCC3`, the growth inhibition was 2% in experiment [1] (setting [7]); 2% in experiment [1] (setting [8]); 82.8% (active) in experiment [1] (at 50.0 µM); -7% in experiment [2] (setting [7]); -7% in experiment [2] (setting [8]); 86.1% (active) in experiment [2] (at 50.0 µM). In addition, the growth inhibition in experiment [3] (setting [7]) is -1%; in experiment [3] (setting [8]) it was -1%; in experiment [3] (at 50.0 µM) it was 77.8% (active); in experiment [4] (setting [7]) it was -1%; in experiment [4] (setting [8]) it was -1%; in experiment [4] (at 50.0 µM) it was 82% (active). Also, the growth inhibition was -11% in experiment [5] (setting [7]); -11% in experiment [5] (setting [8]); 82.2% (active) in experiment [5] (at 50.0 µM); 14% in experiment [6] (setting [7]); 14% in experiment [6] (setting [8]); 80.1% (active) in experiment [6] (at 50.0 µM).

For `COc1ccc2c(c1)C=C([N+](=O)[O-])C(C1OC(C)(C)OC1C1COC(C)(C)O1)O2` (configuration not stated), the growth inhibition in experiment [1] (setting [7]) was 17%; in experiment [1] (setting [8]), 12%; in experiment [1] (at 50.0 µM), 7.3%; in experiment [2] (setting [7]) it was 22%; in experiment [2] (setting [8]) it was 24%; in experiment [2] (at 50.0 µM), 65.2%. Moreover, the growth inhibition in experiment [3] (setting [7]) is 24%; in experiment [3] (setting [8]), 14%; in experiment [3] (at 50.0 µM), 16.5%; in experiment [4] (setting [7]) it was 19%; in experiment [4] (setting [8]), 11%; in experiment [4] (at 50.0 µM) it was 45.1%. Also, the growth inhibition in experiment [5] (setting [7]) was 48%; in experiment [5] (setting [8]) it was 43%; in experiment [5] (at 50.0 µM) it was 0.6%; in experiment [6] (setting [7]) it was 24%; in experiment [6] (setting [8]), 21%; in experiment [6] (at 50.0 µM), 19.8%.

Take `COc1cc(C(=O)OCC(C)C)ccc1O`: the growth inhibition in experiment [1] (setting [7]) was 3%; in experiment [1] (setting [8]), 33%; in experiment [1] (at 50.0 µM), 15.1%; in experiment [2] (setting [7]) it was 3%; in experiment [2] (setting [8]) it was 4%; in experiment [2] (at 50.0 µM) it was 6.2%. For the same molecule, the growth inhibition in experiment [3] (setting [7]) is 2%; in experiment [3] (setting [8]) it was 8%; in experiment [3] (at 50.0 µM), 2.8%; in experiment [4] (setting [7]), 2%; in experiment [4] (setting [8]), 14%; in experiment [4] (at 50.0 µM), -16.1%. Besides, the growth inhibition in experiment [5] (setting [7]) is 96% (active); in experiment [5] (setting [8]), 98% (active); in experiment [5] (at 50.0 µM), 45.3%; in experiment [6] (setting [7]), -5%; in experiment [6] (setting [8]), 13%; in experiment [6] (at 50.0 µM), 3.3%.
